# Screening data (PubChem BioAssay)
# The full list was thinned out, with hits kept by preference.
# Tg IFNy HTS = T. gondii growth inhibition with IFN-gamma, primary screen, cell-based. Toxoplasma gondii growth in IFN-gamma-treated host cells; hits give low values. activity change, negative = inhibition, % (test concentration not listed). hit rate 3.8% among 69,000; in the data active means activity change below about -70%, passing the limit was not always enough;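 further: host cells are HeLa cells infected with Toxoplasma gondii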
# The depositor's hits bear a star; ! = not confirmed by another sample.
SMILES,Tg IFNy HTS
c1cc2c(c(-c3ccc4nc[nH]c4c3)c1)CCNC2,-7
CC(NC(=O)c1cc2cccnc2n(Cc2ccc(F)cc2)c1=O)c1ccccc1 (stereo not given),-115*
Cc1ccc(N2CC[C@@H]3[C@H]2CCN3Cc2ccc(C)o2)nn1,-14
C=CC1CN2CCC1CC2[C@@H](OC(=O)c1ccc(OC)cc1)c1ccnc2ccccc12 (stereo not given in full),1
CCN(CC)CCN1CCO[C@@H]2[C@@H](OCc3cccnc3)CC[C@H]21,-61
C[C@H]1CCC/C=C/[C@@H]2C[C@H](O)C[C@H]2[C@H](O)/C=C/C(=O)O1,-77*
Cn1cccc1C(=O)N1C[C@H]2CN(Cc3cccnc3)C[C@H]2C1,-6
Clc1cccc(CN2CC3CNC(C3)C2)c1 (stereo not given),41
Cc1cnc(N2CCN3C[C@H](OCCN(C)C)C[C@@H]3C2)nc1,-11
Cn1cccc1CN1C[C@H]2CN(Cc3cccnc3)C[C@H]2C1,-4
O=C(Nc1cc(F)ccc1F)c1c(O)c2cccnc2n(Cc2ccccc2)c1=O,164
Cc1cc(Br)ccc1NC(=O)c1cc2cccnc2n(Cc2ccccc2F)c1=O,96
CNC(=O)CN1CCOCC2(CCCN(c3ncccn3)C2)C1 (stereo not given),-68
Cc1nc(CN2CCN(C(=O)Cc3ccc4c(c3)CC(C)O4)CC2)cs1 (stereo not given),9
Cc1oc(-c2ccccc2)nc1CN1C(=O)CN=C(c2ccc(F)cc2)c2c1sc1c2CCC1,4
CC(C)N1CC(C(=O)O)CN2CCN(C(=O)Cc3ccccc3)CC2C1 (stereo not given),-6
CCN1C[C@H]2[C@@H](OC)CCN(C(=O)Cc3ccc(OC)cc3)[C@H]2C1,9
O=C(Nc1ccccc1Cl)c1cc2cccnc2n(Cc2ccccc2F)c1=O,33
CCN(CC)C(C)C(=O)c1ccccc1 (stereo not given),21
CCCCC(CC)COC(=O)c1ccccc1C(=O)OCC(CC)CCCC (stereo not given),8
CCN1C[C@H]2[C@H](OC)CCN(S(=O)(=O)c3cccnc3)[C@H]2C1,94
COCCN1CCC2(COCc3cnc(N4CCOCC4)nc32)C1 (stereo not given),-91*
Cc1cc(C)n2ncc(CN3CCCC4(CCNC4)C3)c2n1 (stereo not given),9
O=C(Nc1ccc(F)c(Cl)c1)c1cc2cccnc2n(Cc2ccc(F)cc2)c1=O,-2
Cc1ccc(NC(=O)c2c(O)c3cccnc3n(Cc3ccccc3)c2=O)cc1C,94
SMILES,Tg IFNy HTS
Cc1cccc(C)c1NC(=O)c1cc2cccnc2n(Cc2ccccc2)c1=O,-17
C[C@@]1(CO)[C@H](O)CC[C@@]2(C)[C@H]1CC[C@H]1C[C@@H]3C[C@@]12CC[C@]3(O)CO,-86*
CCN1CCN(C)C(=O)C12CCN(c1cc(OC)ncn1)CC2,3
CN1CCC2(CC1)CN(C(=O)Cc1nnc(N)s1)CCCN2C,3
CC1(C)C(=O)C=C[C@@]2(C)C1C(=O)C(=O)[C@]1(C)C2CC[C@@]2(C)[C@H](c3ccoc3)C[C@H]3O[C@]321 (stereo not given in full),-79*
Cc1cc(CN2CCO[C@@H]3[C@H]2CC[C@H]3OCC(C)C)no1,-8
c1ccc(OCC2COCCC23CCNCC3)nc1 (stereo not given),4
CCn1c(CC2CCN(C(=O)C3C(C)(C)C3(C)C)CC2)n[nH]c1=O,3
CN(c1ncccn1)C1COC2(CCCN(CC(=O)O)C2)C1 (stereo not given),-35
O=c1[nH]c2ccc(Cl)cc2c(N[C@@H]2CN3CCC2CC3)c1-c1nc2ccccc2[nH]1,-76*
CCN1C[C@H]2CN(Cc3cccs3)C[C@H]2C1=O,-43
Oc1ccc2c3c1O[C@H]1c4[nH]c5c(c4C[C@@]4(O)[C@@H](C2)N(CC2CC2)CC[C@]314)C[C@@]1(O)[C@H]2Cc3ccc(O)c4c3[C@@]1(CCN2CC1CC1)[C@H]5O4,12
CC1Cc2cc(C(O)CN3CC=C(c4ccc(F)cc4)CC3)ccc2O1 (stereo not given),61
NC(=O)c1ccccc1NC(=O)c1cc2cccnc2n(Cc2ccccc2F)c1=O,-9
O=C(O)CN1CC2(CCN(Cc3ccncc3)C2)C1,-16
Cc1occc1C(=O)N1CC[C@H]2[C@@H]1CCN2Cc1cccnc1,1
COc1cccc(NC(=O)c2cc3cccnc3n(Cc3ccccc3)c2=O)c1,6
CN1Cc2ccccc2[C@@H]2c3cccc4[nH]cc(c34)C[C@H]21,-78*
CCCN(CCC)C1CCc2ccc(O)cc2C1 (stereo not given),-76*!
C#C[C@]1(O)CC[C@H]2[C@@H]3CCC4=CC(=O)CC[C@]4(C)[C@H]3CC[C@@]21C,-16
CCC(=O)N1CCC2(CC1)C(=O)N(Cc1cccnc1)CCN2C,-2
Fc1cnc(N2CCN3C[C@H](Oc4cncnc4)C[C@@H]3C2)nc1,26
CC1OC(OC2CC(O)C3(CO)C4C(O)CC5(C)C(C6=CC(=O)OC6)CCC5(O)C4CCC3(O)C2)C(O)C(O)C1O (stereo not given),-81*
CN(C)C(=O)Oc1ccc(Br)cc1C(=O)Nc1ccc(F)c(Cl)c1,-101*
CC(C)=CCC[C@]1(C)C=Cc2c(O)c3c(c(CC=C(C)C)c2O1)O[C@]12C(=C[C@@H]4C[C@H]1C(C)(C)O[C@@]2(CC=C(C)C(=O)O)C4=O)C3=O,-85*
SMILES,Tg IFNy HTS
Cn1cc(CN2CCCC3(CCN(c4cccnc4)C3=O)C2)cn1 (stereo not given),-4
Cc1noc(C)c1CN1CCO[C@H]2CN(C(=O)C(C)C)C[C@@H]21,-38
Cc1cc(Br)ccc1NC(=O)c1cc2cccnc2n(Cc2ccccc2)c1=O,42
CCC(=O)O[C@H]1CCC2C3CCC4=CC(=O)CC[C@]4(C)C3CC[C@@]21C (stereo not given in full),-84*
Cc1cc(C(=O)N2C[C@@H]3CN(Cc4ccsc4)CCO[C@@H]3C2)no1,8
COc1ccccc1NC(=O)c1cc2cccnc2n(Cc2ccccc2F)c1=O,62
CCO[C@H]1CC[C@@H]2[C@H]1OCCN2Cc1cc(C)on1,-81*
CC(=O)O[C@H]1C(=O)[C@@]2(C)C([C@H](OC(=O)c3ccccc3)[C@]3(O)C[C@H](O)C(C)=C1C3(C)C)[C@]1(OC(C)=O)CO[C@@H]1C[C@@H]2O (stereo not given in full),-74*
C=CCN1CCN(C)C2(CCN(Cc3ccncc3)CC2)C1=O,-4
c1ccc(-c2ncc(CN3CCC4(CCNCC4)C3)cn2)cc1,-3
O=C1CC[C@@]2(O)[C@H]3Cc4ccc(O)c5c4[C@@]2(CCN3CC2CC2)[C@H]1O5,-8
O=S(=O)(c1ccc(F)cc1)N1CC2CNCC2C1 (stereo not given),90
CCN(CC)CCCNC(=O)c1cc2cccnc2n(Cc2ccc(F)cc2)c1=O,8
Cc1cc2c(s1)NC(=O)CN=C2c1ccc(Cl)cc1,6
Cc1cc(C(=O)N2CCN(C)C3(CCN(C)CC3)C2)nc(C)n1,11
CCN1CCC2(CC1)CC(Nc1ncccn1)CO2 (stereo not given),-2
c1cnc(NC2COC3(CCNC3)C2)cn1 (stereo not given),14
O=C(Nc1ccccc1)c1cc2cccnc2n(Cc2ccccc2F)c1=O,81
